Sm TGR block – blocks Schistosoma mansoni thioredoxin glutathione reductase; Q962Y6; purified TGR, DTNB reduction, TNB absorbance 405 nm; Potency, µM (titrated, usually from 114 µM), for the others: at the top dose activity change, negative = inhibition, most hits filed as inhibitors; actives 3% (n = 360,000); AID 485364; also: % is scaled to controls: 0 for no effect and ±100 for the full control effect; nearly all actives have a fitted effect of over 60% in size
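First, TGR (20 nM dispensed) and NADPH were mixed with compound. Second, a 15 min room-temperature incubation followed. Third, further NADPH and then DTNB were added to start the reaction. Finally, TNB absorbance was monitored kinetically.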
SARS PLP yeast – SARS-CoV PLP inhibition in yeast. actives 0.19% (n = 330,000). Potency, µM (series often up to 32.9 µM), for inactives: at the top dose activity, positive = growth rescue, hits mostly activators. S. cerevisiae expressing SARS-CoV PLpro, growth rescue; calls by dose curve; also: 0% is about no effect; nearly all actives have a fitted effect of over 55% in size
RE007 growth inh – less growth of the S. pombe RE007 Vpr strain | S. pombe RE007 Vpr strain, BacTiter-Glo ATP luminescence, 24 h | Potency, µM (highest dose often 92.2 µM), inactives show at the top dose activity change, negative = less growth, actives largely listed as inhibitors | actives 0.21% (n = 360,000) | AID 651644; active = well fitted falling curve with a large enough effect; inconclusive = small, poorly fitted or top-dose-only effect; inactive = no such curve, though single readings can be large or run the other way; also: % is scaled to controls: 0 for no effect and ±100 for the full control effect; nearly all actives have a fitted effect of over 50% in size
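Fission yeast strain RE007, carrying one chromosomally integrated HIV-1 vpr copy, was seeded at OD 0.01 in PMG+AL medium with 23 nL pinned compound. After 24 h at 30 °C and 99% humidity, viability was read by BacTiter-Glo luminescence.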
LmPK inh – LmPK (Leishmania mexicana) enzyme inhibition; Q27686; purified LmPK, Kinase-Glo ATP luminescence, 1 h; Potency, µM (titrated, usually from 57.5 µM), for the others: top-dose activity change, negative = inhibition, usual class: inhibitors; actives 0.37% (n = 290,000); AID 1721; also: % is scaled to controls: 0 for no effect and ±100 for the full control effect
Target sequence (Q27686 whole entry, looked up): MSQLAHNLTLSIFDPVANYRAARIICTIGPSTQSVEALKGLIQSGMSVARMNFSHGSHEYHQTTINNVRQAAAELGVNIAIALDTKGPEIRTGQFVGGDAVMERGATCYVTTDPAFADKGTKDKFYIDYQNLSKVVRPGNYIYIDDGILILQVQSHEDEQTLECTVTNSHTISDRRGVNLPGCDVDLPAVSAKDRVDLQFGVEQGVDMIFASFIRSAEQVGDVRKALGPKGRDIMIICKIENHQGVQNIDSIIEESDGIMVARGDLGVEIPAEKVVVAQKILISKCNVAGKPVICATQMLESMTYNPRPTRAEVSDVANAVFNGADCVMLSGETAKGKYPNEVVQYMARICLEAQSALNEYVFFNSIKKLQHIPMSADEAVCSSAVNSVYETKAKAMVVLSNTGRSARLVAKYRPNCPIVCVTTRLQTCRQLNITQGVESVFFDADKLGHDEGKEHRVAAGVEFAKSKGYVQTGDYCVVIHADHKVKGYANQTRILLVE
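Purified LmPK (0.1 nM) converted ADP (0.1 mM) to ATP with PEP (0.5 mM) in imidazole buffer pH 7.2 with KCl and MgCl2, 1 h at room temperature. ATP was read by Kinase-Glo luminescence; data normalized to uninhibited and no-enzyme controls.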
NS1 inh – inhibitors of influenza NS1 protein function | AID 2326 | actives 0.4% (n = 270,000) | Potency, µM (top dose mostly 46.1 µM), inactives show at the highest dose activity, positive = more growth; calls by dose curve; also: actives are rising curves; nearly all actives have a fitted effect of over 50% in size
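A cell-based growth assay was used: compounds that relieve NS1-induced slow growth of budding yeast raise OD600. Assay medium was yeast nitrogen base with ammonium sulphate and -URA supplement, pH 6.0, with 2% galactose.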
Tb PYK inh – inhibitors of Trypanosoma brucei pyruvate kinase. AID 624173. actives 0.12% (n = 410,000). Potency, µM (highest dose often 76.8 µM), without a hit: at the top dose activity, negative = inhibition, usual class: inhibitors. TbPYK enzyme, Kinase-Glo Plus ATP luminescence, 45 min. Q57TT1; also: % is scaled to controls: 0 for no effect and ±100 for the full control effect; nearly all actives have a fitted effect of over 50% in size
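Luminescent Kinase-Glo Plus end-point after 45 min room-temperature reaction of T. brucei pyruvate kinase started with 130 uM ADP (final). Buffer TEA 50 mM pH 7.2 with KCl, MgCl2, BSA, Tween-20; titration-based qHTS with fitted concentration-effect curves.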
* = called active by the depositor; u = inconclusive; x = no result shown; [ ] = remark or other dose. Shown are actives, neighbours in structure and some others; about 3.3% of the full set was active somewhere. Unless noted, calls follow the shape of the dose curve; as a rule, active = well fitted curve in the direction sought with a large enough effect; inconclusive = small, poorly fitted or top-dose-only effect, or another doubt; inactive = no such curve, though single readings can be large; an effect the other way counts as inactive or inconclusive. Potency is read from the fitted curve at half-maximal effect.

SMILES	Sm TGR block	SARS PLP yeast	RE007 growth inh	LmPK inh	NS1 inh	Tb PYK inh
O=C(NCc1ccco1)C1CCN(S(=O)(=O)N2CCOCC2)CC1	50.1µM*	-6.7%	16.0%	-4.6%	4.7%	-14.1%
CCS(=O)(=O)Nc1cccc(C2=NN(S(=O)(=O)CC)C(c3ccccc3)C2)c1 (stereo unspecified)	0.5%	-3.9%	-3.5%	3.4%	x	-12.0%
Nc1c(C(=O)NCc2ccco2)c2nc3ccccc3nc2n1CCc1ccc(F)cc1	u	12.5%	-10.2%	3.8%	u	-13.2%
Cc1ccc(-c2onc3ccc(C=O)cc23)cc1	44.7µM*	-7.0%	u	-7.0%	-52.0%	-2.6%
CCCn1nnc(NC(=O)c2ccc(-c3cccc(Cl)c3)o2)n1	-38.9%	-4.3%	3.7%	-1.8%	-77.4%	4.2%
CC(=O)Nc1ccc(C(=O)N(C)C(C(=O)Nc2ccc(C)cc2)c2ccccn2)cc1 (stereo unspecified)	-4.1%	-0.8%	65.9%	-9.3%	-42.9%	0.1%
CC(C)c1ccc(CN(C(=O)C2COc3ccccc3O2)C2CCS(=O)(=O)C2)cc1 (stereo unspecified)	0.7%	-20.8%	15.7%	1.1%	-105.5%	0.5%
CN(C)Cc1ccc(-c2cc3onc(-c4ccccc4)c3c(=O)n2C)cc1	x	x	x	x	-10.9%	x
CCCC1Cc2nc(Cl)c(C#N)cc2CO1 (stereo unspecified)	39.8µM*	0.6%	-0.8%	-4.4%	4.7%	-4.5%
O=C(Cn1c(=O)c(CNc2ccccc2)cc2cc3c(cc21)OCCO3)Nc1ccccc1Cl	-20.2%	x	x	x	x	2.1%
c1ccc2c(c1)Nc1cc3ccccc3cc1S2	3.1%	0.5%	-9.7%	3.5%	1.1%	-2.5%
COc1ccc(N2C(=O)CC(N3CCN(Cc4ccc5c(c4)OCO5)CC3)C2=O)cc1 (stereo unspecified)	17.8µM*	0.6%	-15.3%	2.5%	x	4.1%
O=C(NCCc1ccccc1Cl)c1ccc(Cn2c(=O)c3cccn3c3cccnc32)cc1	-0.2%	x	x	x	x	-3.2%
CCOc1ccccc1N(C)C(=O)c1cc(S(=O)(=O)NCc2ccc(C)cc2)ccc1F	1.2%	x	x	x	x	2.7%
O=c1oc2ccccc2c(O)c1/C=N/c1nc(-c2ccc(O)c(O)c2)cs1	x	x	x	x	17.8%	x
Cc1ccc(C2=NCCn3nc4cc([N+](=O)[O-])ccc4c32)cc1	39.8µM*	-3.7%	-2.6%	x	x	-11.6%
COC(=O)CCCC1=CC2=C(c3ccccc3)C(=O)C(C)(OC(=O)C3CCCC3)C(=O)C2=CN1CCc1ccccn1 (stereo unspecified)	28.2µM*	-4.6%	0.8%	1.8%[11.5 µM]	2.9%	-5.1%
COC(=O)c1ccc(NC2CC(=O)N(c3ccccc3C)C2=O)cc1 (stereo unspecified)	31.6µM*	-8.0%	-5.5%	-2.6%	-11.1%	-6.8%
O=c1c2ccccc2cnn1Cc1n[nH]c(=S)n1-c1cc(Cl)cc(Cl)c1	-20.3%	12.0%	1.6%	-25.2%	20.7%	6.31µM*
CCOC(=O)NC1(NCc2ccccc2)Oc2ccccc2O1	31.6µM*	0.9%	-21.3%	-7.4%	-3.4%	-19.3%
COc1ccc(-c2noc(CSc3nnc(-c4ccc(Cl)cc4)n3C)n2)cc1OC	-2.8%	x	x	x	x	-6.7%
COc1ccc(-c2cc(C3CCNCC3)[nH]n2)cc1	44.7µM*	11.7%	9.0%	2.9%	9.9%	5.4%
O=C1/C(=C/c2cccs2)SC(=S)N1N1CCOCC1	u	-0.4%	-8.5%	7.8%	-3.1%	1.6%
O=S(=O)(c1ccccc1)c1nc(-c2ccco2)oc1NCc1cccnc1	25.1µM*	u	2.2%	0.7%	12.7%	-12.3%
CC(C)(C)NC(=O)C(c1ccc(O)cc1)N(Cc1ccco1)C(=O)CCC(=O)Nc1ccccn1 (stereo unspecified)	-10.2%	0.3%	-17.0%	6.6%	-5.7%	-19.1%
N#Cc1c(-c2ccco2)cc(C2CC2)nc1N	10µM*	-4.1%	1.1%	0.4%	-31.3%	-8.0%
